The panel holds about 83,000 compounds, 20% with a hit somewhere; the sample as a whole holds those more often.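 Cell lines were cultured in 96-well plates, exposed to a single compound concentration, and assessed for percent growth 48 hours later.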 Unmarked numbers belong to inactive results. Active and inactive are the calls of the source. The calls were made as follows: active = growth percent below 10; inactive = the rest.

The experiment has as its system HL-60(TB) leukemia. The experiment in a line: NCI-60 one-dose screen, 48 h (100 = growth as untreated, 0 = no growth, -100 = all killed). The conditions noted are these: 10 µM unless noted.
As for `O=c1c2cccc(F)c2sc2c(NCCCNCCO)nc3ccccc3c12`, the growth is -6.55% (active). To `Cc1cc[n+](CCCC[n+]2ccc(C)cc2)cc1` belongs 94.5%. `O=C1C=C(Nc2cccc(Br)c2)c2ccccc2C1=O`: the growth is 71.8%. Regarding `CC(=O)c1cccc(N(C)S(=O)(=O)c2ccc(C)cc2)c1`, the growth was 88.8%. To `CCN(CC)CCCC(C)Nc1ccnc2cc(Cl)c(SCc3ccccc3)cc12` (stereo not given) belongs -64.8% (active); to `O=C1COCCN1c1ccc(NCc2cn(Cc3ccccc3)c3ccccc23)cc1`, 99.1%; to `CCCc1cc2c(cc1Br)OCO2`, 103%. With `COc1cc(/C=C2\CCCC3=C2N=C2SC=NN2C3c2cc(OC)c(OC)c(OC)c2)cc(OC)c1OC` (stereo not given), the growth was -1.19% (active). To `O=c1c2ccccc2[nH]n1Cc1ccc2c(c1)OCO2` belongs 98.4%; to `CN1CCN(C(=O)/C=C/c2ccc([N+](=O)[O-])o2)CC1`, 66.2%; to `CC(=O)OCC(=O)C1(O)C(C)CC2C3C=C(C)C4=Cc5c(cnn5-c5ccccc5)CC4(C)C3C(O)CC21C` (stereo not given), 14.7%. To `Nc1cccc(-c2nc3sccn3c2-c2ccnc(NCCCNS(=O)(=O)c3cccc4ccccc34)n2)c1` belongs 7% (active); to `CCOC(=O)CC(c1ccccc1)C(C#N)c1ccccc1` (stereo not given), 99.3%. Take `Fc1ccccc1-c1nc(-c2nc3cc(Cl)c(Cl)cc3[nH]2)c2ccccn12`: the growth is 81.6%. As for `CCOC(=O)CSC(=S)SCC(=O)OCC`, the figure is 103%; as for `Cc1c(Cn2c(C)nc3c(C(=O)O)cc(N4CCOCC4)cc32)cccc1C(F)(F)F`, 78.6%; as for `CCCCCCCCCCCCCCCCNC(=S)N/N=C/c1ccc(OC)cc1`, 94.3%. As for `CC(=O)Nc1ccc(S(=O)(=O)N/N=C(\C)c2ccc(C)cc2C)cc1`, the figure is 86.4%. With `CCC12OC(COc3ccccc3)CN1CCN2c1ccccc1` (stereo not given), the growth was 94.7% [100 µM]. To `CCNC(=O)Oc1ccc(/C(=C(\C)c2ccccc2)c2ccc(OCCN(CC)CC)cc2)cc1` belongs 52.5%; to `C[C@H]1C[C@@H](n2cnc3c(N)nccc32)[C@H](O)[C@@H]1O`, 80.5%.

In the case of `C=C1C(=O)O[C@H]2[C@H]1CC/C(COC(=O)/C=C\C(=O)NCc1ccc(Cn3c(=O)sn(CCCC)c3=O)cc1)=C\CC[C@@]1(C)O[C@@H]21`, the growth is -45.6% (active).

For `COc1cc(-c2nn(-c3ccc(NC(=O)Nc4ccc(Cl)c(Cl)c4)cc3)cc2-c2ccncc2)ccc1Cl`, the growth is 4.29% (active). To `Cc1nc2ccc(CN(C)c3ccc(C(=O)N[C@@H](CCC(=O)O)C(=O)O)s3)cc2c(=O)[nH]1` belongs 27.9%.

Turning to `O=C1N[C@@H]2[C@@H](O)[C@@H](O)[C@H](O)C[C@H]2c2cc3c(c(O)c21)OCCO3`, the growth was -18.8% (active). To `COc1ccc(C2C3(C#N)C(N)=NC(=C(C#N)C#N)C23C#N)cc1OC` (stereo not given) belongs 107%. To `COc1cc(-c2nc3ccccc3o2)cc(CN2CCN(c3ccccc3)CC2)c1O` belongs 71.3%; to `CN1CCN(C(=O)[C@@]2(C)CC[C@]3(C)CC[C@]4(C)C(=CC[C@@H]5[C@@]6(C)CCC(=O)NC(C)(C)[C@@H]6CC[C@]54C)[C@@H]3C2)CC1`, -35.8% (active). As for `COc1cccc(-n2cc(-c3nc(Cl)c4ccccc4n3)nn2)c1`, the figure is 97.3%.

`Cc1nc2c(-c3cnc(N)nc3)nc(N3CCOCC3)nc2n1C(C)C`: the growth was 10.8%.

As for `COc1cc(/C=N/NC(=O)c2ccc(C(F)(F)F)nc2Nc2ccc(Cl)cc2C)ccc1O`, the growth was 4.41% (active). As for `CCC(=O)C(CC)c1cccc(OC)c1` (stereo not given), the growth was 97.5%.

Turning to `CC(=O)OC/C=C(/C)C[P+](c1ccccc1)(c1ccccc1)c1ccccc1`, the growth was 44.9%. As for `Cc1cc2c(-c3nc4ccccn4c3NC3CCCCC3)c(O)c(O)cc2c(O)c1-c1c(C)cc2c(-c3nc4ccccn4c3NC3CCCCC3)c(O)c(O)cc2c1O`, the figure is 29.1%. On to `C/C1=C\CCC2(C)OC2CC2CCC(C)(O)C(CC1)C2(C)C` (stereo not given), for which the growth was 142%. To `OC[C@H]1OC([S-])[C@H](O)[C@@H](O)[C@@H]1O.[Au+]` (stereo not given in full) belongs 95.1%.

Take `O=C1OCC2=C1C(c1cccc(Cl)c1)c1cc3c(cc1N2CCO)CCC3` (stereo not given): the growth was -26.3% (active). As for `CCOC(=O)CCN(C(=O)Nc1ccccc1)C1CCCCC1`, the figure is 113%; as for `CC1CCN(CCCCCOc2ccc3oc4cc(Cl)ccc4c(=O)c3c2)CC1`, 43.4%; as for `O=C(N/N=C/c1ccc(Cl)cc1)c1ccccc1Nc1cccc(C(F)(F)F)c1`, 84.7%.

Values taken from PubChem BioAssay (NCI).
